Consider six compounds from PubChem BioAssay.

Assay [1] deals with Plasmodium falciparum Sir2 (PF13_0152, Sir2A). Nature of the assay: Plasmodium falciparum Sir2A binding compounds – biochemical, small-molecule microarray, 635 nm fluorescence, primary screen (AID 1098).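 Note: score merges spot fluorescence intensity with its signal-to-noise ratio.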 The following applies: fluorescence 635 nm, higher = more signal.
Assay [2] can be described thus: probe aDKK1 binding to arrayed compounds – biochemical, biotinylated probe, 635/667 nm fluorescence, primary screen (AID 1099).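 Note: score merges 667nm spot fluorescence with signal to noise across triplicate slides.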 The following applies: small-molecule microarray, higher = more signal.
Assay [3] in a line: probe aCHRDL2 binding to arrayed compounds – biochemical, biotinylated probe, 635/667 nm fluorescence, primary screen (AID 1100). The following applies: small-molecule microarray, higher = more signal.
A short description of assay [4]: change in splice reporter luminescence, either direction, cell-based, HEK293, spliceosome inhibition project, primary screen (AID 1101).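 Note: HEK293 cells carrying a splicing-competent luciferase reporter gene; test concentration not given here.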 The following applies: HEK293 splicing luciferase reporter, 24 h, higher = more signal, called active from +8 up or from −8 down.
Assay [5] deals with Fibroblast growth factor 10 (Homo sapiens) (UniProt O15520). Nature of the assay: compounds binding fibroblast growth factor 10 – biochemical, small-molecule microarray, 635 nm fluorescence, primary screen (AID 1102). The following applies: FGF10 binding, fluorescence 635 nm, higher = more signal.
Chain of Fibroblast growth factor 10 (Homo sapiens) (O15520 whole entry, looked up): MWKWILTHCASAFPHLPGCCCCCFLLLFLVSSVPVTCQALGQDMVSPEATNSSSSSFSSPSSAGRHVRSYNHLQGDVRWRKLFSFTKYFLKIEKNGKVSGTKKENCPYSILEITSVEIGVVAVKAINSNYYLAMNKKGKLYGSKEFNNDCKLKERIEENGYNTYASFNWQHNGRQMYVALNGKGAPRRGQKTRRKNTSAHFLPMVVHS
The subject of assay [6] is glycogen synthase kinase-3 (GSK3A per assay name; protocol says GSK3B). Description: compounds binding glycogen synthase kinase-3 – biochemical, small-molecule microarray, 635 nm fluorescence, GSK3A, primary screen (AID 1103). Note: the record names both GSK3A and GSK3B. The following applies: fluorescence 635 nm, higher = more signal.
Assay [7] addresses Epidermal growth factor receptor (Homo sapiens) (UniProt P00533). Nature of the assay: compounds binding epidermal growth factor receptor – biochemical, small-molecule microarray, 635 nm fluorescence, primary screen (AID 1104).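 Note: score merges 667 nm emission intensity with spot signal to noise over triplicate slides.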 The following applies: EGFR binding, higher = more signal.
For assay [8], the target named is Follistatin-related protein 3 (Homo sapiens) (UniProt O95633). Description: compounds binding follistatin-related protein 3 – biochemical, small-molecule microarray, 635 nm fluorescence, primary screen (AID 1105).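 Note: score merges emission near 667 nm and signal to noise per printed spot across three slides.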 The following applies: FSTL3 binding, higher = more signal.
Chain of Follistatin-related protein 3 (Homo sapiens) (O95633 whole entry, looked up): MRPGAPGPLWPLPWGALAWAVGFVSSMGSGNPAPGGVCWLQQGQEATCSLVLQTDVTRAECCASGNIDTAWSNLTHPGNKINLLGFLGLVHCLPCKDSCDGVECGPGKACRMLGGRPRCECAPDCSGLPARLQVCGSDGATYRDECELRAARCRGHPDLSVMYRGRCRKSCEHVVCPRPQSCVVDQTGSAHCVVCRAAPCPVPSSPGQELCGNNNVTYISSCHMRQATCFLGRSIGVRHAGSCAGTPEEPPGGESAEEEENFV
The target of assay [9] is Dickkopf-related protein 1 (Homo sapiens) (UniProt O94907). Nature of the assay: small molecules binding DKK1 protein – biochemical, small-molecule microarray, 635 nm fluorescence scan, primary screen (AID 1106).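 Note: score merges emission near 667 nm with signal to noise over three replicate slides.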 The following applies: higher = more signal.
Chain of Dickkopf-related protein 1 (Homo sapiens) (O94907 whole entry, looked up): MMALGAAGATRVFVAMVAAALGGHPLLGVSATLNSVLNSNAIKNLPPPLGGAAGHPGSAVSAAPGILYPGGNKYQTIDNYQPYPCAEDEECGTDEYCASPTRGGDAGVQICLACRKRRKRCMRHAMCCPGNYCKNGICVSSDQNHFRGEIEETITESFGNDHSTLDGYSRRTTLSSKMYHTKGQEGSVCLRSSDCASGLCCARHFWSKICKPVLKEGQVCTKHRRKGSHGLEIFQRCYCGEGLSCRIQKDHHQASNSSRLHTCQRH
Assay [10] relates to Inhibin beta A chain (activin A). Nature of the assay: small molecules binding activin A – biochemical, small-molecule microarray, 635 nm fluorescence scan, primary screen (AID 1107).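 Note: mouse activin A protein probed at 4.33 µg/mL on printed slides; score merges bound-protein fluorescence near 667 nm with spot signal-to-noise.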 The following applies: INHBA, higher = more signal.
For assay [11], the system named is Human papillomavirus type 1a protein E7 (residues 44-93). Description: small molecules binding HPV E7 44-93 – biochemical, small-molecule microarray, residues 44-93, 635 nm fluorescence, primary screen (AID 1108).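 Note: E7 fragment applied at 1 µg/mL in TBST for 1 h at 4 C; score combines spot fluorescence with its signal to noise ratio.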 The following applies: fluorescence 635 nm, higher = more signal.
Assay [12] can be described thus: hepatitis C replication reporter changes, two-sided – Huh7 cells, luciferase reporter, HCV replication inhibitor project, primary screen (AID 1109).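 Note: huh7 hepatoma cells harbouring a luciferase neomycin HCV replicon reporter; luciferase luminescence as measure of HCV replicon replication; test concentration not given here.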 The following applies: Huh7 HCV replicon luciferase reporter, 48 h; higher = more signal.
Assay [13] addresses Left-right determination factor 2 (Homo sapiens) (UniProt O00292). Description: small molecules binding LEFTY2 protein – biochemical, small-molecule microarray, 635 nm fluorescence scan, primary screen (AID 1110). The following applies: higher = more signal.
Assay [14] has as its target Calmodulin-1 (Homo sapiens) (UniProt P0DP23). Nature of the assay: small molecules binding calmodulin-1 with EGTA – biochemical, small-molecule microarray, Cy5-labelled CALM1, profiling panel (AID 1111).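 Note: labelled calmodulin applied in Tris saline Tween buffer holding calcium plus EGTA and DTT.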 The following applies: Cy5-CALM1 binding fluorescence, higher = more signal.
Assay [15] has the same target. Nature of the assay: small molecules binding Ca-loaded calmodulin-1 – biochemical, small-molecule microarray, Cy5-labelled CALM1, plus calcium, artefact control for SMM control-protein annotation, profiling panel (AID 1112).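 Note: score merges spot fluorescence with signal to noise from triplicate slides.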 The following applies: Cy5-CALM1 binding fluorescence, higher = more signal.
Assay [16] in a line: probe aWnt5a binding to arrayed compounds – biochemical, biotinylated probe, 635/667 nm fluorescence, primary screen (AID 1113).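 Note: score merges 667 nm fluorescence intensity with signal-to-noise per printed feature.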 The following applies: small-molecule microarray, higher = more signal.
A short description of assay [17]: probe aShh binding to arrayed compounds – biochemical, biotinylated probe, 635/667 nm fluorescence, primary screen (AID 1114).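 Note: probe is biotin-labelled aShh protein from a stem cell growth factor screen; measures binding of labelled protein to compounds printed on the slide; score merges feature fluorescence at 667 nm with signal-to-noise.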 The following applies: small-molecule microarray, higher = more signal.
The nature of assay [18]: probe aNog binding to arrayed compounds – biochemical, biotinylated probe, 635/667 nm fluorescence, primary screen (AID 1115).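 Note: probe is biotinylated aNog protein used at 0.15 µg/mL for 1 h at 4 C; z-score combines 667 nm fluorescence of each spot with its signal to noise.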 The following applies: small-molecule microarray, higher = more signal.
Assay [19] has as its target Torsin-1A-interacting protein 1 (Homo sapiens) (UniProt Q5JTV8). Description: compound microarray binding of lysate hLAP1 – cell lysate, small-molecule microarray, COS7 lysate, 635/667 nm fluorescence, primary screen (AID 1116). The following applies: 635 nm fluorescence, higher = more signal.
The target of assay [20] is Alpha-bungarotoxin (Bungarus multicinctus) (UniProt P60615). Description: compounds binding labelled alpha-BTX control protein – biochemical, small-molecule microarray, Alexa647 label, 635/667 nm fluorescence, artefact control for SMM control protein annotation, profiling panel (AID 1117). The following applies: alpha-BTX-A647 binding fluorescence, higher = more signal.
Chain of Alpha-bungarotoxin (Bungarus multicinctus) (P60615 whole entry, looked up): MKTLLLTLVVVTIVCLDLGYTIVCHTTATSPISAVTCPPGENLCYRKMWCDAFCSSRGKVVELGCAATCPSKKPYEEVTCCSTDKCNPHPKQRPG

Calls of active or inactive are those of the source.

Chain of Epidermal growth factor receptor (Homo sapiens) (P00533 whole entry, looked up): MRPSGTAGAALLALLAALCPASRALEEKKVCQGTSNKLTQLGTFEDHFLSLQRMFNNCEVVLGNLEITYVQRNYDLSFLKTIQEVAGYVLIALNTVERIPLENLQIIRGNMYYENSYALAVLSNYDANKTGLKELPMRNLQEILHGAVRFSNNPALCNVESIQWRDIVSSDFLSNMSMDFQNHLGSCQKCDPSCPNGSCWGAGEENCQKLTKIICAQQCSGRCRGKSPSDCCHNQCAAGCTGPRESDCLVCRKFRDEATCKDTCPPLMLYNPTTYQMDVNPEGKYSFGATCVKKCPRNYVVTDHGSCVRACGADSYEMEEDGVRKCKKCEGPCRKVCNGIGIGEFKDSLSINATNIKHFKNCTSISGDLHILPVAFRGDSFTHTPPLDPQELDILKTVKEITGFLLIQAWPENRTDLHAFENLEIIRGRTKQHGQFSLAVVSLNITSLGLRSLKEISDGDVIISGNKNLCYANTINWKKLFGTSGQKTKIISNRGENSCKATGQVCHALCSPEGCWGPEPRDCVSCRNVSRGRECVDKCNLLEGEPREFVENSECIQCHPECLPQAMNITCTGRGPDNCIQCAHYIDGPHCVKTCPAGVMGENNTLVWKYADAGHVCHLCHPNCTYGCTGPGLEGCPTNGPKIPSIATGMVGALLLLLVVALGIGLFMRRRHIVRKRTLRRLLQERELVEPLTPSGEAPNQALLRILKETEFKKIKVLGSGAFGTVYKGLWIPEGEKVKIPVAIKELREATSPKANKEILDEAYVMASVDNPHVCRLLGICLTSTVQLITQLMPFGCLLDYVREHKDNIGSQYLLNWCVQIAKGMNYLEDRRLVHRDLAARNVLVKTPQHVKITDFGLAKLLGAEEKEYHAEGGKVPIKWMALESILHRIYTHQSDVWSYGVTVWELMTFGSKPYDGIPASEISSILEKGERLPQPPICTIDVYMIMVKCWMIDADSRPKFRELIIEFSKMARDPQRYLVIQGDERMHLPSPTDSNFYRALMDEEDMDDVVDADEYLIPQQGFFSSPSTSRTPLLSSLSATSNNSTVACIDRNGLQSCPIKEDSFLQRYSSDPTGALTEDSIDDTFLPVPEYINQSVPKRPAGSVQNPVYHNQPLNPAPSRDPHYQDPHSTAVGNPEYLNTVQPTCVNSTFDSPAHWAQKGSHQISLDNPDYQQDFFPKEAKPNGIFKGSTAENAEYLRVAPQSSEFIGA
Chain of Left-right determination factor 2 (Homo sapiens) (O00292 whole entry, looked up): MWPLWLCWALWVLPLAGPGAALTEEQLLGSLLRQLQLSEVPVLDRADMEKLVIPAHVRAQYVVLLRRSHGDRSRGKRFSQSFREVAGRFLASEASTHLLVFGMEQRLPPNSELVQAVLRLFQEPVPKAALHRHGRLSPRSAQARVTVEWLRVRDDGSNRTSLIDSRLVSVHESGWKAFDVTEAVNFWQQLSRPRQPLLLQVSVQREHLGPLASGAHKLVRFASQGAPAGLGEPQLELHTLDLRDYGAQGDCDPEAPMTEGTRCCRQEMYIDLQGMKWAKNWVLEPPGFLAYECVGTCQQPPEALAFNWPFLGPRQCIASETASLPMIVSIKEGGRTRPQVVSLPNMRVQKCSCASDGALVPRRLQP
Chain of Torsin-1A-interacting protein 1 (Homo sapiens) (Q5JTV8 whole entry, looked up): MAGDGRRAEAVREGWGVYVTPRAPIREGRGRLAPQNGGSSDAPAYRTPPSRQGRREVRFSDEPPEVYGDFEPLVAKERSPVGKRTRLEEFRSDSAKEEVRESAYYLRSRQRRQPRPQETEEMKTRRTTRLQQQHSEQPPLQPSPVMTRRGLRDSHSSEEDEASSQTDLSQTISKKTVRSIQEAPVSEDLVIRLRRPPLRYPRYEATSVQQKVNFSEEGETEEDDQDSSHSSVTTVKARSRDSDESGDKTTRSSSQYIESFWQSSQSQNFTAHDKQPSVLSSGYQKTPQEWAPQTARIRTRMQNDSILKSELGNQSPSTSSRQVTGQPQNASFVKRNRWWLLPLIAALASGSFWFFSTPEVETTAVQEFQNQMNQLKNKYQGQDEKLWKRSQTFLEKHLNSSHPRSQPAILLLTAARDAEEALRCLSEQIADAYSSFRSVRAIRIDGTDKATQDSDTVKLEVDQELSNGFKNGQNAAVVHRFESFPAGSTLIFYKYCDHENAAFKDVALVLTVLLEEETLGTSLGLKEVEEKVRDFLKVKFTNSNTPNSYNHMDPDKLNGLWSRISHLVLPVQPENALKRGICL

Regarding `CCOC(=O)C[C@H]1[C@H](OC(=O)c2ccc(-c3ccccc3)cc2)[C@@H](NC(=O)C2CCCCC2)c2cc(OCCCO)ccc2N1C(=O)Cc1ccc(OC)cc1`, the composite z-score was -0.186 in assay [1]; 0.0229 in assay [2]; 0.0338 in assay [3]; 0.135 in [5]; 0.178 in assay [6]; 0.273 in assay [7]. Besides, the composite z-score in assay [8] came out at 0.217; in assay [9], 0.0901; in [10], 0.647; in [11], 0.612; in [13], 0.4; in [14], 1.07. Besides, the composite z-score is 0.881 in assay [15]; -0.0523 in [16]; -0.571 in assay [17]; -0.638 in assay [18]; 0.527 in assay [19]; 0.333 in assay [20]. The z-score is -0.772 (inactive) in assay [4] and -1.57 in assay [12].
For `C=C(CCCC)/C(=C/C[C@@H](OC(C)=O)c1cccc(OCCO)c1)c1cc(C(=O)OC)ccc1OC`, the composite z-score in [1] is 1.31; in [2], -0.113; in [3] it was 0.0282; in assay [5], -0.004; in assay [6], -0.657; in [7], -0.347. Besides, the composite z-score in assay [8] was 0.212; in assay [9], -0.08; in assay [10] it was 0.863; in [11], 0.364; in assay [13], -0.227; in [14] it was -0.405. Moreover, the composite z-score in [15] was -0.788; in assay [16] it was -0.119; in assay [17], 0.111; in assay [18], -0.18; in assay [19], 0.714; in assay [20] it was 0.621. Moreover, the z-score in assay [4] is -0.509 (inactive); in assay [12] it was -2.02.
For the compound `C=CCOC(=O)[C@H]1[C@@H]2C(=O)O[C@@H](c3ccccc3)[C@@H](c3ccccc3)N2[C@@H](c2ccc(OCCOC(=O)[C@@H]3C[C@@H]4C(=O)N[C@@H](Cc5ccccc5)C(=O)N4[C@@H]3c3ccc(O)cc3)cc2)[C@]12C(=O)Nc1ccc(I)cc12`, the composite z-score in assay [1] is 1.5; in assay [2], -0.188; in [3] it was -0.381; in [5], 1.31; in assay [6] it was 0.606; in assay [7] it was 0.654. Also, the composite z-score in assay [8] amounted to 1.24; in [9] it was 0.825; in assay [10] it was 0.684; in assay [11], 1.27; in assay [13], 0.898; in [14] it was 0.367. Besides, the composite z-score in assay [15] is 0.242; in [16], -0.152; in assay [17], -0.154; in [18], -0.432; in [19], -0.164; in assay [20] it was 0.875. In addition, the z-score in [4] is -0.461 (inactive); in [12] it was -1.64.
For `[N-]=[N+]=Nc1ccccc1C[C@@]1(C(=O)NCc2ccccc2)N=C(c2ccc(OCCCO)cc2)O[C@@H]1c1ccccc1`, the composite z-score in assay [1] worked out at 1.22; in assay [2], 0.95; in assay [3], 1.03; in [5], 1.14; in [6], 1.29; in assay [7] it was 0.165. The composite z-score in assay [8] was found to be 1.06; in [9], 0.313; in assay [10] it was 0.838; in assay [11], 1.08; in [13], 0.262; in assay [14], 1.41. In addition, the composite z-score amounted to 0.313 in assay [15]; 0.534 in [16]; 0.0326 in [17]; 2.22 in assay [18]; 1.13 in [19]; 0.39 in assay [20]. Also, the values for the z-score in [4] and in [12] were -0.0448 (inactive) and -1.76, respectively.
Take `C=C(CCCC)C(=O)CC[C@H](OC(=O)c1ccccc1-c1ccccc1C(=O)O)c1cccc(OCCO)c1`: the composite z-score in [1] is 0.642; in [2], -0.399; in assay [3], -0.454; in assay [5], -0.282; in [6], -0.121; in [7], -0.988. Moreover, the composite z-score in assay [8] is -0.578; in assay [9], 0.0668; in [10], 1.33; in assay [11] it was -0.109; in assay [13] it was 0.0292; in assay [14] it was -0.268. Besides, the composite z-score in [15] is -0.832; in assay [16], -0.13; in assay [17] it was -0.0866; in assay [18] it was -0.318; in assay [19], 0.206; in assay [20], -0.0274. The results for the z-score in [4] and in assay [12] were -0.289 (inactive) and -1.92, respectively.
For `CC(=O)NCCCC[C@@H]1NC(=O)[C@H]2C[C@@H](C(=O)NCCCCCN)[C@@H](c3ccc(O)cc3)N2C1=O`, the composite z-score was determined as 0.863 in [1]; 0.316 in [2]; 0.17 in assay [3]; 0.544 in [5]; 1.29 in assay [6]; 0.511 in [7]. Further, the composite z-score was 0.777 in assay [8]; 1.02 in assay [9]; 0.792 in [10]; 1.36 in assay [11]; 0.777 in assay [13]; 0.536 in assay [14]. Further, the composite z-score in [15] was 0.973; in [16], -0.1; in assay [17] it was -0.0211; in assay [18], -0.221; in assay [19], 0.852; in assay [20], 0.988. Further, the figures for the z-score in assay [4] and in assay [12] were 0.0809 (inactive) and 0.199, respectively.
